Measured values from PubChem BioAssay (Tox21).
Results filed as inconclusive are left out. Where a call stands in place of a potency, no number is given. Active and inactive are the calls of the source. The call rests on the fitted dose curve; in most records, active means well fitted activation curve with a large enough effect in the repeat runs; inconclusive means weak or mixed curves, or effect the other way; inactive means no such curve, though single readings can be large or run the other way.

Experiment: qHTS assay to identify small molecule agonists of the retinoic acid receptor (RAR) signaling pathway (AID 1159553)
Conditions: C3RL4 RARE luciferase reporter, agonist, 6 h; series mostly up to 73.3 µM
From the text: National Center for Advancing Translational Sciences [NCATS] NIH Chemical Genomics Center [NCGC] U.S. Environmental Protection Agency [EPA] National Institutes of Environmental Health Sciences [NIEHS] National Toxicology Program [NTP] Assay overview: All-trans Retinoic acid (atRA) is the potent natural metabolite of retinol and plays an important role in normal embryonic development and maintenance of cellular phenotype in adult animals. atRA is the activating ligand for the retinoic acid receptors (RARs) which form heterodimers with retinoid X receptors (RXRs) on the retinoic acid response element (RARE). Through activation of the RAR/RXRs nuclear receptors, atRA regulates the transcription of a large number of protein-coding genes and regulatory RNAs. Intracellular levels of atRA are controlled by the retinol signaling pathway (RSP) that regulates the biosynthesis and catabolism of atRA to maintain physiological levels. Chemicals that interfere with the RSP can cause abnormal intracellular levels of atRA and therefore are potential developmental toxicants. To assess compounds for the potential adverse effect on embryonic development through interfering with retinol signaling, a cell-based RARE luciferase reporter gene assay was used. C3RL4 cell line (OARSA/CFSAN/FDA, Laurel, MD) was used to screen Tox21 10K compound library for identifying activators of the RSP.
Assay Protocol Summary: C3RL4 cells were seeded at 1,000/well in 5 uL of assay medium into white solid 1,536-well tissue culture plates (Greiner Bio-One North America Inc. Monroe, NC) using a Multidrop Combi (Thermo Scientific, Waltham, MA) dispenser. After incubation at 37 C and 5% CO2 for an overnight, 23 nL of compounds dissolved in DMSO, positive control or DMSO only were transferred by a Pintool station (Kalypsys, San Diego, CA). After 6 hr incubation at 37 C and 5% CO2, 5 uL of Amplite Luciferase reagent (AAT Bioquest Inc. Sunnyvale, CA) was added to each assay plate using a Flying Reagent Dispenser (FRD) (Aurora Discovery, San Diego, CA). Luminescence was quantified on a ViewLux plate reader (PerkinElmer, Waltham, MA) after 30 min incubation at room temperature.
Potency means the concentration at half of the fitted maximal effect.

Row | SMILES | Potency
1 | Cc1occc1S | inactive
2 | O=C(c1ccccc1)c1ccc2n1CCC2C(=O)O (stereo not given) | 13.3 µM (active)
3 | O=C(NS(=O)(=O)/C=C/c1cccs1)c1ccc(F)cc1Br | inactive
4 | C=C(C)C(=O)OCCN(C)C | inactive
5 | Cn1c(=O)c2c(ncn2CC(O)CO)n(C)c1=O (stereo not given) | inactive
6 | CCCc1ccccc1 | inactive
7 | CN(C)CCCNCCCN | inactive
8 | CCCCCCOC(=O)CCC | inactive
9 | Cc1ncsc1CCO | inactive
10 | NC(N)=NN=C(/C=C/c1ccc([N+](=O)[O-])o1)/C=C/c1ccc([N+](=O)[O-])o1 | 2.11 µM (active)
11 | CCCCCC(CO)CCC (stereo not given) | inactive
12 | CCCCOc1ccc(CC(=O)NO)cc1 | 29.8 µM (active)
13 | O=C(CCN1CCN2CCCC2C1)N1c2ccccc2Sc2ccc(Cl)cc21 (stereo not given) | inactive
14 | CC(C)(C)c1cc(CO)cc(C(C)(C)C)c1O | inactive
15 | O=S1(=O)c2cccc3cccc(c23)N1CCCN1CCN(c2ccc(F)cc2)CC1 | inactive
16 | CC(=O)O[C@@H]1C(=O)O[C@@H]2[C@H]1OC(=O)[C@@H]2OC(C)=O | inactive
17 | C=Cc1c(C)c2cc3[nH]c(cc4nc(cc5nc(cc1[nH]2)C(C)=C5CCC(=O)O)C(CCC(=O)O)=C4C)c(C)c3C=C | inactive
18 | O=C(O)/C=C/c1cnc[nH]1 | inactive
19 | Cc1ccc(C)o1 | inactive
20 | CC(C)NCC(O)COc1ccc(CC(N)=O)cc1 (stereo not given) | inactive

Row | SMILES | Potency
21 | Cl/C(=C\n1cncn1)c1ccc(Cl)cc1Cl | inactive
22 | CC(C)c1cccc(C(C)C)c1NC(=O)NS(=O)(=O)c1cc(C(C)(C)O)co1 | inactive
23 | C=CC[N+]1([C@H]2C[C@H]3[C@@H]4CC[C@H]5C[C@H](OC(C)=O)[C@@H](N6CCCCC6)C[C@]5(C)[C@H]4CC[C@]3(C)[C@H]2OC(=O)CC)CCCCC1 | inactive
24 | CC(Cc1cccc(C(F)(F)F)c1)NCCOC(=O)c1ccccc1 (stereo not given) | inactive
25 | O=C(O)COC(=O)Cc1ccccc1Nc1c(Cl)cccc1Cl | inactive
26 | O=C(Cl)c1c(Cl)cccc1Cl | inactive
27 | c1ccc(CNCc2ccccc2)cc1 | inactive
28 | c1ccc(OCc2ccc(CCCN3CCOCC3)cc2)cc1 | 13.3 µM (active)
29 | O=C(O)Cc1cc(I)c(Oc2ccc(O)c(I)c2)c(I)c1 | inactive
30 | CCCCOC(=O)/C=C\C(=O)OCCCC | inactive
31 | SC1CCCC1 | inactive
32 | CCCCCOC(=O)COc1cc(N2C(=O)C3=C(CCCC3)C2=O)c(F)cc1Cl | inactive
33 | C1CCC2OC2C1 (stereo not given) | inactive
34 | CN(c1nccc(=O)[nH]1)C1CCN(c2nc3ccccc3n2Cc2ccc(F)cc2)CC1 | inactive
35 | CC1=CC(=O)/C(=C(/C)O)C(=O)O1 | inactive
36 | O=C(O)Cn1c(C(=O)Nc2nc(-c3ccccc3Cl)cs2)cc2ccccc21 | inactive
37 | OCCC1CCCCN1 (stereo not given) | inactive
38 | O=[N+]([O-])c1cccc(Cl)c1Cl | inactive
39 | N#Cc1cc2ccccc2c2ccccc12 | inactive
40 | O=C1[C@H](CC[C@H](O)c2ccc(F)cc2)[C@@H](c2ccc(O)cc2)N1c1ccc(F)cc1 | inactive
